Measured values: PubChem BioAssay AID720542 (National Center for Advancing Translational Sciences (NCATS), 2013)
Hit rate of the full screen: of about 360,000 compounds, about 740 (0.21%) were called active. Another 2% or so got no clear call; they are omitted. The call rests on the fitted dose curve; in most records, active means well fitted inhibition curve with a large enough effect; inconclusive means small, poorly fitted or top-dose-only effect; inactive means no such curve, though single readings can be large or run the other way. Only a selection was taken, and actives are over-represented in it overall.
Further: nearly all actives have a fitted effect of over 45% in size.
Potency means the concentration at half of the fitted maximal effect.
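Wherever activity change, negative = inhibition is given: 0% = vehicle wells and -100% = peptide control.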

The compounds below were run on Plasmodium falciparum AMA1 (3D7) - RON2 peptide interaction (assay: qHTS for Inhibitors of AMA1-RON; Towards Development of Antimalarial Drug Lead: Primary Screen). Conditions: AlphaScreen AMA1-biotinylated RON2 peptide binding; series mostly up to 58.2 µM; activity change, negative = inhibition: at the top concentration.
Text: Plasmodium, the causative agent of malaria, is one of the world's deadliest parasitic diseases. Currently there is no vaccine available and there is widespread resistance to common anti-malarial drugs. This warrants novel, alternative approaches for developing improved therapy. During infection, one such essential interaction is between two parasite proteins, the apical membrane antigen1 (AMA1) that is translocated onto the merozoite surface and the rhoptry neck protein 2 (RON2), which is transferred to the red blood cells (RBC) membrane during invasion (Besteiro et.al., 2009). Recently, the Miller lab has shown that the interaction between AMA1 and RON2 is essential for junction formation of the parasite with the host cell (Srinivasan et.al., 2011). The binding of the RON2 peptide to the hydrophobic pocket in AMA triggers the formation of the moving junction which provides a firm anchor for the parasite to pull itself into the RBC using its actin-myosin motor; an irreversible step that commits the parasite for invasion. Only one AMA1 and RON2 genes exists in Plasmodium and there are no alternate pathways. Moreover, the region corresponding to RON2 peptide is conserved in all P. falciparum isolates for which sequences are available. The key residues in the AMA1 hydrophobic pocket that binds RON2 are also conserved and indicate a functional constraint governing this essential step in invasion since a short RON2 peptide (RON2L) corresponding to the binding region on AMA1 is sufficient to compete with the native RON2 protein and inhibits invasion (Tonkin et.al, 2011). Therefore, developing small molecule inhibitors of this interaction offers a promising target opening a new arena for anti-malarial therapeutics drug design.
In collaboration with the Miller lab, a quantitative High Throughput Screen using the AlphScreen technology was developed using a recombinant his-tagged AMA1 and a biotinylated RON2 peptide. This fluorescent screen was assayed against the NIH Molecular Libraries Small Molecule Repository (MLSMR). Inhibition of this protein-protein interaction is the desired outcome of this assay. However, due the limitations of this AlphaScreen assay, a large number of artifacts were observed. An AlphaScreen counterscreen was run to identify the true inhibitors, triage compound activity, and weed out false positives.
NIH Chemical Genomics Center [NCGC]
NIH Molecular Libraries Probe Centers Network [MLPCN]
Assay Submitter (PI): Louis Miller, National Institute of Allergy and Infectious Disease (NIAID)
Two microliters of his-tagged AMA1 3D7 allele protein (final concentration 25 nM) was dispensed into a 1,536-well assay plate. Small molecules and positive control peptides were pin-transferred (23 nL or 46 nL) via Kalypsys pin-tool equipped with a 1,536-pin array, resulting in final compound and peptide concentration ranges of 91.5 nM - 57.2 µM, and 15.6 nM - 2.00 µM, respectively. Unlabeled RON2 peptide or R1 peptide ([…]) that specifically binds the 3D7 AMA1 was used as a positive control that inhibited the binding of RON2L to AMA1. After 15 minutes incubation, 1 uL of biotinylated RON2 peptide (final concentration 25 nM) or buffer were dispensed and the assay plate was incubated for an additional 30 minutes at room temperature and protected from light. This was followed by an addition of 1 uL mixture of donor and acceptor beads (10 ug/mL final concentrations for each). The plates were incubated for 30 min at room temperature and read using the EnVision(R) plate reader (PerkinElmer). Maximum inhibition response was normalized to the positive control signal while no inhibition response was normalized to the DMSO treated wells.
In the case of `CC(C)NC(=O)Nc1ccc2c(c1)C(=O)N([C@H](C)CO)C[C@H](C)[C@@H](CN(C)Cc1ccc(C(F)(F)F)cc1)OCCCC[C@@H](C)O2`, the “activity change, negative = inhibition” value is reported as 12.3% (inactive).
`O=C(CSc1nnc(-c2ccncc2)o1)Nc1cccc(Cl)c1` was tested, and the “activity change, negative = inhibition” value was 8.5% (inactive).
With `COc1ccccc1CN1CCN(C(=O)Cc2ccccc2)CC1` the “activity change, negative = inhibition” value was -9.03% (inactive).
In the case of `CC(=O)Nc1ccc(S(=O)(=O)Nc2nc3n(n2)C(c2ccccc2)CC(=O)N3)cc1` (stereo unspecified), the “activity change, negative = inhibition” value is reported as -0.175% (inactive).
With `CC(C)C(=O)NCC(c1cccs1)S(=O)(=O)c1ccc(F)cc1` (stereo unspecified) the “activity change, negative = inhibition” value was 20.5% (inactive).
For `CCCCN(C(=O)c1ccc(OC(F)(F)F)cc1)c1c(N)n(CCC)c(=O)[nH]c1=O`, the “activity change, negative = inhibition” value was 5.06% (inactive).
`COc1ccc2occ(C(=O)c3ccc(N=C(C)N(C)C)cc3)c2c1` was tested, and the “activity change, negative = inhibition” value was -7.37% (inactive).
With `COc1cc(C(=O)OCC(=O)N(CC(C)C)C2CCS(=O)(=O)C2)ccc1OCC(C)C` (stereo unspecified) the “activity change, negative = inhibition” value was 8.24% (inactive).
In the case of `CCC1SC2=NCCN2C1(O)c1ccc(Cl)cc1` (stereo unspecified), the “activity change, negative = inhibition” value is reported as -8.79% (inactive).
With `CC(C)CCNC(=O)Cn1c(=O)oc2cc(S(=O)(=O)N3CC(C)CC(C)C3)ccc21` (stereo unspecified) the “activity change, negative = inhibition” value was 13.5% (inactive).
In the case of `CCOC(=O)C1(Cc2ccccc2C(F)(F)F)CCN(C(=O)c2cc(C)n(C)n2)CC1`, the “activity change, negative = inhibition” value is reported as -2.34% (inactive).
For `CCOC(=O)C1=C(CC)Nc2ccccc2N=C1NC(=O)c1cccc(S(=O)(=O)N2CCCC2)c1`, the “activity change, negative = inhibition” value was -14.1% (inactive).
`Cc1ccc(S(=O)(=O)/N=C(\CN2CCOCC2)N2CCOCC2)cc1` was tested, and the “activity change, negative = inhibition” value was 14.9% (inactive).
For `N#Cc1ccc(/C=C2\CCn3c2nc2cc(C(=O)O)ccc2c3=O)cc1`, the “activity change, negative = inhibition” value was -7.09% (inactive).
With `CC1(C)CC(=O)c2cnc3nc4ccccc4n3c2C1` the “activity change, negative = inhibition” value was -13.2% (inactive).
With `COc1ccc(CCNC(=O)C(=O)NCC2OCCN2S(=O)(=O)c2ccc(OC)c(C)c2)cc1` (stereo unspecified) the “activity change, negative = inhibition” value was 9.2% (inactive).
In the case of `CCN(c1ccc(NC(=O)COC(=O)CCc2nc3ccccc3n2-c2ccccc2)cc1)C(C)C`, the Potency is reported as 10 µM (active).
In the case of `CC1(C)C(c2ccccc2)=NC(c2cccnc2)=[N+]1[O-]`, the “activity change, negative = inhibition” value is reported as -0.104% (inactive).
For `O=C(Nc1ccc(CSc2ccccc2)cc1)c1ccc(CN2CCOCC2)cc1`, the “activity change, negative = inhibition” value was -4.5% (inactive).
In the case of `CCOC(=O)C1(Cc2ccccc2C)CCCN(S(C)(=O)=O)C1` (stereo unspecified), the “activity change, negative = inhibition” value is reported as 8.1% (inactive).
For `Cc1ccc(OCC(=O)Nc2cccc3c2CCCC3)cc1C`, the “activity change, negative = inhibition” value was 10.4% (inactive).
With `O=C(CN1C(=O)NC2(CCCCCCC2)C1=O)NCc1ccc(F)cc1` the “activity change, negative = inhibition” value was 2.43% (inactive).
For `Cc1c(S(=O)(=O)NCc2ccccc2)c(=O)n(C)c(=O)n1C`, the “activity change, negative = inhibition” value was 0.652% (inactive).
For `O=C(O)CCCN1C(=O)c2ccccc2Sc2ncccc21`, the “activity change, negative = inhibition” value was -0.796% (inactive).
For `Cc1ccc(CN2CC(C(=O)N3CCN(S(=O)(=O)c4ccccc4)CC3)CC2=O)cc1` (stereo unspecified), the “activity change, negative = inhibition” value was 2.11% (inactive).
In the case of `CC1=C(C(=O)OC(C)(C)C)C(c2ccc(Br)cc2)NC(=O)N1CCCC(=O)O` (stereo unspecified), the “activity change, negative = inhibition” value is reported as -7.79% (inactive).
`CCCCN(C(=O)c1nn(C)c(=O)c2ccccc12)c1c(N)n(CCC)c(=O)[nH]c1=O` was tested, and the “activity change, negative = inhibition” value was -1.58% (inactive).
For `CN(C(=O)CN(CCO)CC(=O)N(C)C(C)(C)Cc1ccccc1)C(C)(C)Cc1ccccc1`, the “activity change, negative = inhibition” value was 14.9% (inactive).
With `O=C(CSc1nnc2ccc(-c3ccncc3)nn12)N1CCCCC1` the “activity change, negative = inhibition” value was 18.5% (inactive).
For `CC1CCC(NC(=O)CN(C)S(=O)(=O)c2ccc3c(c2)c(=O)n(C)c(=O)n3C)CC1` (stereo unspecified), the “activity change, negative = inhibition” value was -5.96% (inactive).
`CN(C)C(=O)CSc1n[nH]c(-c2ccco2)n1` was tested, and the “activity change, negative = inhibition” value was -7.33% (inactive).
With `CCCN(CCC)S(=O)(=O)c1ccc(C(=O)N2CC3CCC(CC3)C2)cc1` the “activity change, negative = inhibition” value was -4.87% (inactive).
With `CCCCN=C1N/C(=C\c2ccco2)C(=O)N1c1ccccc1` the “activity change, negative = inhibition” value was -7.64% (inactive).
For `CCOc1ccccc1NC(=O)Cn1ncc2ccc([N+](=O)[O-])cc21`, the “activity change, negative = inhibition” value was -2.2% (inactive).
For `Cc1ccc(C(=O)NCCc2nnc(SCC(=O)Nc3cccc(C(=O)O)c3)n2C)cc1`, the “activity change, negative = inhibition” value was 5.86% (inactive).
With `CC(C)CC(=O)N1CCN(Cc2cccc(Cl)c2)CC1` the “activity change, negative = inhibition” value was -21.8% (inactive).
In the case of `COC(=O)c1ccc(NC(=O)CSc2nncc3ccc(OC)c(OC)c23)cc1`, the “activity change, negative = inhibition” value is reported as -13.1% (inactive).
With `CCCCCOC(=O)C1=C(C)Nc2nnnn2C1c1ccc(OC)c(OC)c1OC` (stereo unspecified) the “activity change, negative = inhibition” value was -11.7% (inactive).
With `COc1ccc(/C(N)=N/OC(=O)Oc2ccccc2)cc1` the “activity change, negative = inhibition” value was -11.4% (inactive).
`NC(=O)CCCC1=NS(=O)(=O)c2ccccc2N1` was tested, and the “activity change, negative = inhibition” value was 8.24% (inactive).
For `Oc1cc(O)c2c(c1)OC(c1ccc(O)c(O)c1)C(O)C2` (stereo unspecified), the “activity change, negative = inhibition” value was -11.9% (inactive).
With `C=CCn1c(SCc2c(C(=O)OC)sc(N)c2C(=O)OC)nnc1-c1ccc(Cl)cc1` the “activity change, negative = inhibition” value was 10.1% (inactive).
With `CCCCc1nc2c(=O)[nH]c3ccccc3c2o1` the “activity change, negative = inhibition” value was 4.28% (inactive).
With `CN1CCN(Cc2nc3cc(NC(=O)COc4ccc([N+](=O)[O-])cc4)ccc3n2C)CC1` the “activity change, negative = inhibition” value was 7.7% (inactive).
`COc1ccc(N2CCN(C(=S)Nc3ccc(S(N)(=O)=O)cc3)CC2)cc1` was tested, and the “activity change, negative = inhibition” value was -9.14% (inactive).
For `Cc1cc(NC(=O)CSc2nnc(-c3ccc(Cl)s3)o2)no1`, the Potency was 2.24 µM (active).
In the case of `CCOC(=O)c1c(-n2cnnn2)sc(C)c1C`, the “activity change, negative = inhibition” value is reported as -5.49% (inactive).
For `Cc1ccc(N)cc1-n1c(C)ccc1C`, the “activity change, negative = inhibition” value was -2.66% (inactive).
`CC(=O)c1ccc(S(=O)(=O)NC2CC(=O)N(c3ccc4c(c3)OCCO4)C2)cc1` (stereo unspecified) was tested, and the “activity change, negative = inhibition” value was 5.8% (inactive).
For `CCCCC(O)C1=C[N+](=O)CC=C1` (stereo unspecified), the “activity change, negative = inhibition” value was 0% (inactive).
In the case of `O=C(Nn1cnnc1)c1cc(Cl)ccc1Cl`, the “activity change, negative = inhibition” value is reported as 3.21% (inactive).
In the case of `CCc1c(C)[nH]c(=S)c(C#N)c1C`, the “activity change, negative = inhibition” value is reported as 22.4% (inactive).
For `O=C(OCC#CCSc1nnc(-c2ccncc2)o1)c1sc2ccccc2c1Cl`, the “activity change, negative = inhibition” value was 2.03% (inactive).
With `COc1nc(N(C)C)nc(N2CC(=O)N(CCNS(=O)(=O)c3ccc(C)cc3)C2=N)n1` the “activity change, negative = inhibition” value was 4.54% (inactive).
`C=C1C2C[C@H](O)C(C)(C)[C@@]2(O)[C@H](O)C[C@]23C[C@@](C)(O)[C@H](CC[C@H]12)[C@H]3O` (stereo partly specified) was tested, and the “activity change, negative = inhibition” value was 6.34% (inactive).
For `CC(C)(C)C1CCC(=O)N2CCC[C@]2(c2ccccc2)C1` (stereo partly specified), the “activity change, negative = inhibition” value was 1.71% (inactive).
In the case of `OC(c1ccc(Cl)cc1)C(CN1CCOCC1)c1ccccc1` (stereo unspecified), the “activity change, negative = inhibition” value is reported as -4.17% (inactive).
In the case of `COc1ccc(CN2CCC(c3nc4ccc(Cl)cc4[nH]3)CC2)cc1`, the “activity change, negative = inhibition” value is reported as -0.0124% (inactive).
In the case of `CCCN(CCC)CC(O)COc1ccccc1C(=O)Nc1ccccc1` (stereo unspecified), the “activity change, negative = inhibition” value is reported as -11.6% (inactive).
With `COc1ccc(NC(=O)NC2CC3CCCC(C2)N3Cc2ccccc2)cc1` (stereo unspecified) the “activity change, negative = inhibition” value was 1.56% (inactive).
With `CCOC(=O)c1ccccc1NC(=O)COC(=O)C(Cc1c[nH]c2ccccc12)NC(C)=O` (stereo unspecified) the “activity change, negative = inhibition” value was -8.99% (inactive).
